From the supplement of paper PMC7411054
Counter-ions that a name gives are not always drawn.

Experiments:
Test in all cases: phenotypically active (imaging signature differs from DMSO and reproducible) at any of 0.3-9 uM (binary (1 = active, 0 = inactive)); higher = active
Conditions in all cases: treatment time: 24 h
A549-ACTB-RAB5A = test system: A549-ACTB-RAB5A
In short: (§1)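 Cells from fifteen gene-edited reporter lines (A549, HepG2 and WPMY1) were treated for 24 h at 0.3, 1, 3 or 9 µM and imaged live, four wells per condition. Features were normalised per well to solvent control wells. A condition deviated if ≥3 of 4 wells passed the 95th percentile of control Euclidean distances and was reproducible if its median replicate Pearson correlation beat the 95th percentile of non-replicates; phenotypic activity needed both.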

A549-CANX-COX4 = test system: A549-CANX-COX4
In short: as §1

A549-GM130-SQSTM1 = test system: A549-GM130-SQSTM1
In short: as §1

A549-TP53BP1-CLTA = test system: A549-TP53BP1-CLTA
In short: as §1

A549-TUBA1B-RELA = test system: A549-TUBA1B-RELA
In short: as §1

HepG2-ACTB-RAB5A = test system: HepG2-ACTB-RAB5A
In short: as §1

HepG2-CANX-COX4 = test system: HepG2-CANX-COX4
In short: as §1

HepG2-GM130-SQSTM1 = test system: HepG2-GM130-SQSTM1
In short: as §1

HepG2-TP53BP1-CLTA = test system: HepG2-TP53BP1-CLTA
In short: as §1

HepG2-TUBA1B-RELA = test system: HepG2-TUBA1B-RELA
In short: as §1

WPMY1-ACTB-RAB5A = test system: WPMY1-ACTB-RAB5A
In short: as §1

WPMY1-CANX-COX4 = test system: WPMY1-CANX-COX4
In short: as §1

WPMY1-GM130-SQSTM1 = test system: WPMY1-GM130-SQSTM1
In short: as §1

WPMY1-TP53BP1-CLTA = test system: WPMY1-TP53BP1-CLTA
In short: as §1

WPMY1-TUBA1B-RELA = test system: WPMY1-TUBA1B-RELA
In short: as §1

Measured: phenotypically active

CCCCCOC(=O)Nc1nc(=O)n([C@@H]2O[C@H](C)[C@@H](O)[C@H]2O)cc1F [capecitabine]
inactive: A549-ACTB-RAB5A 0 | A549-CANX-COX4 0 | A549-GM130-SQSTM1 0 | A549-TP53BP1-CLTA 0 | A549-TUBA1B-RELA 0 | HepG2-ACTB-RAB5A 0 | HepG2-CANX-COX4 0 | HepG2-GM130-SQSTM1 0 | HepG2-TP53BP1-CLTA 0 | HepG2-TUBA1B-RELA 0 | WPMY1-ACTB-RAB5A 0 | WPMY1-CANX-COX4 0 | WPMY1-GM130-SQSTM1 0 | WPMY1-TP53BP1-CLTA 0 | WPMY1-TUBA1B-RELA 0

O=C(O)CCc1ccccc1 [Hydrocinnamic acid]
inactive: A549-ACTB-RAB5A 0 | A549-CANX-COX4 0 | A549-GM130-SQSTM1 0 | A549-TP53BP1-CLTA 0 | A549-TUBA1B-RELA 0 | HepG2-ACTB-RAB5A 0 | HepG2-CANX-COX4 0 | HepG2-GM130-SQSTM1 0 | HepG2-TP53BP1-CLTA 0 | HepG2-TUBA1B-RELA 0 | WPMY1-ACTB-RAB5A 0 | WPMY1-CANX-COX4 0 | WPMY1-GM130-SQSTM1 0 | WPMY1-TP53BP1-CLTA 0 | WPMY1-TUBA1B-RELA 0

CCC(=C(CC)c1ccc(O)cc1)c1ccc(O)cc1 (stereo in doubt) [diethylstilbestrol]
inactive: A549-ACTB-RAB5A 0 | A549-CANX-COX4 0 | A549-GM130-SQSTM1 0 | A549-TP53BP1-CLTA 0 | A549-TUBA1B-RELA 0 | HepG2-ACTB-RAB5A 0 | HepG2-CANX-COX4 0 | HepG2-GM130-SQSTM1 0 | HepG2-TP53BP1-CLTA 0 | HepG2-TUBA1B-RELA 0 | WPMY1-ACTB-RAB5A 0 | WPMY1-CANX-COX4 0 | WPMY1-GM130-SQSTM1 0 | WPMY1-TP53BP1-CLTA 0 | WPMY1-TUBA1B-RELA 0

COc1c2c(cc3oc(CO)cc(=O)c13)O[C@@H](C(C)(C)O)C2 [Cimifugin]
inactive: A549-ACTB-RAB5A 0 | A549-CANX-COX4 0 | A549-GM130-SQSTM1 0 | A549-TP53BP1-CLTA 0 | A549-TUBA1B-RELA 0 | HepG2-ACTB-RAB5A 0 | HepG2-CANX-COX4 0 | HepG2-GM130-SQSTM1 0 | HepG2-TP53BP1-CLTA 0 | HepG2-TUBA1B-RELA 0 | WPMY1-ACTB-RAB5A 0 | WPMY1-CANX-COX4 0 | WPMY1-GM130-SQSTM1 0 | WPMY1-TP53BP1-CLTA 0 | WPMY1-TUBA1B-RELA 0

CCc1cc2c(=O)c(-c3nc4ccccc4s3)coc2c(CN2CCCCC2)c1O
inactive: A549-ACTB-RAB5A 0 | A549-CANX-COX4 0 | A549-GM130-SQSTM1 0 | A549-TP53BP1-CLTA 0 | A549-TUBA1B-RELA 0 | HepG2-ACTB-RAB5A 0 | HepG2-CANX-COX4 0 | HepG2-GM130-SQSTM1 0 | HepG2-TP53BP1-CLTA 0 | HepG2-TUBA1B-RELA 0 | WPMY1-ACTB-RAB5A 0 | WPMY1-CANX-COX4 0 | WPMY1-GM130-SQSTM1 0 | WPMY1-TP53BP1-CLTA 0 | WPMY1-TUBA1B-RELA 0

Cc1ccc(OCCSc2ncccn2)c(Br)c1 [ZLN 024 hydrochloride]
inactive: A549-ACTB-RAB5A 0 | A549-CANX-COX4 0 | A549-GM130-SQSTM1 0 | A549-TP53BP1-CLTA 0 | A549-TUBA1B-RELA 0 | HepG2-ACTB-RAB5A 0 | HepG2-CANX-COX4 0 | HepG2-GM130-SQSTM1 0 | HepG2-TP53BP1-CLTA 0 | HepG2-TUBA1B-RELA 0 | WPMY1-ACTB-RAB5A 0 | WPMY1-CANX-COX4 0 | WPMY1-GM130-SQSTM1 0 | WPMY1-TP53BP1-CLTA 0 | WPMY1-TUBA1B-RELA 0

COC1=C(O)C(=O)c2ccccc2C1=O [2-hydroxy-3-methoxy-naphtoquinone]
inactive: A549-ACTB-RAB5A 0 | A549-CANX-COX4 0 | A549-GM130-SQSTM1 0 | A549-TP53BP1-CLTA 0 | A549-TUBA1B-RELA 0 | HepG2-ACTB-RAB5A 0 | HepG2-CANX-COX4 0 | HepG2-GM130-SQSTM1 0 | HepG2-TP53BP1-CLTA 0 | HepG2-TUBA1B-RELA 0 | WPMY1-ACTB-RAB5A 0 | WPMY1-CANX-COX4 0 | WPMY1-GM130-SQSTM1 0 | WPMY1-TP53BP1-CLTA 0 | WPMY1-TUBA1B-RELA 0

CC1(C(=O)O)CCC2(C)CCC3(C)C(=CC(=O)C4C5(C)CCC(OC6OC(C(=O)O)C(O)C(O)C6OC6OC(C(=O)O)C(O)C(O)C6O)C(C)(C)C5CCC43C)C2C1 (stereo not given) [Glycyrrhizic acid]
inactive: A549-ACTB-RAB5A 0 | A549-CANX-COX4 0 | A549-GM130-SQSTM1 0 | A549-TP53BP1-CLTA 0 | A549-TUBA1B-RELA 0 | HepG2-ACTB-RAB5A 0 | HepG2-CANX-COX4 0 | HepG2-GM130-SQSTM1 0 | HepG2-TP53BP1-CLTA 0 | HepG2-TUBA1B-RELA 0 | WPMY1-ACTB-RAB5A 0 | WPMY1-CANX-COX4 0 | WPMY1-GM130-SQSTM1 0 | WPMY1-TP53BP1-CLTA 0 | WPMY1-TUBA1B-RELA 0

CO[C@@]12[C@H](COC(N)=O)C3=C(C(=O)C(C)=C(N)C3=O)N1C[C@@H]1N[C@@H]12 [mitomycin]
inactive: A549-ACTB-RAB5A 0 | A549-CANX-COX4 0 | A549-GM130-SQSTM1 0 | A549-TP53BP1-CLTA 0 | A549-TUBA1B-RELA 0 | HepG2-ACTB-RAB5A 0 | HepG2-CANX-COX4 0 | HepG2-GM130-SQSTM1 0 | HepG2-TP53BP1-CLTA 0 | HepG2-TUBA1B-RELA 0 | WPMY1-ACTB-RAB5A 0 | WPMY1-CANX-COX4 0 | WPMY1-GM130-SQSTM1 0 | WPMY1-TP53BP1-CLTA 0 | WPMY1-TUBA1B-RELA 0

CC(C)(C)NS(=O)(=O)c1cncc(-c2cc(F)c3nc(N)nn3c2)c1
inactive: A549-ACTB-RAB5A 0 | A549-CANX-COX4 0 | A549-GM130-SQSTM1 0 | A549-TP53BP1-CLTA 0 | A549-TUBA1B-RELA 0 | HepG2-ACTB-RAB5A 0 | HepG2-CANX-COX4 0 | HepG2-GM130-SQSTM1 0 | HepG2-TP53BP1-CLTA 0 | HepG2-TUBA1B-RELA 0 | WPMY1-ACTB-RAB5A 0 | WPMY1-CANX-COX4 0 | WPMY1-GM130-SQSTM1 0 | WPMY1-TP53BP1-CLTA 0 | WPMY1-TUBA1B-RELA 0

Cc1c(-c2ccccc2)oc2c(C(=O)OCCN3CCCCC3)cccc2c1=O [flavoxate]
inactive: A549-ACTB-RAB5A 0 | A549-CANX-COX4 0 | A549-GM130-SQSTM1 0 | A549-TP53BP1-CLTA 0 | A549-TUBA1B-RELA 0 | HepG2-ACTB-RAB5A 0 | HepG2-CANX-COX4 0 | HepG2-GM130-SQSTM1 0 | HepG2-TP53BP1-CLTA 0 | HepG2-TUBA1B-RELA 0 | WPMY1-ACTB-RAB5A 0 | WPMY1-CANX-COX4 0 | WPMY1-GM130-SQSTM1 0 | WPMY1-TP53BP1-CLTA 0 | WPMY1-TUBA1B-RELA 0

c1ccc(CC2=NCCN2)cc1 [tolazoline]
inactive: A549-ACTB-RAB5A 0 | A549-CANX-COX4 0 | A549-GM130-SQSTM1 0 | A549-TP53BP1-CLTA 0 | A549-TUBA1B-RELA 0 | HepG2-ACTB-RAB5A 0 | HepG2-CANX-COX4 0 | HepG2-GM130-SQSTM1 0 | HepG2-TP53BP1-CLTA 0 | HepG2-TUBA1B-RELA 0 | WPMY1-ACTB-RAB5A 0 | WPMY1-CANX-COX4 0 | WPMY1-GM130-SQSTM1 0 | WPMY1-TP53BP1-CLTA 0 | WPMY1-TUBA1B-RELA 0
